In the library only some 1.1% were active in any assay of this set; here they are far more common.
IMPase Li inh: membrane-permeable IMPase blocker, potentiated with lithium; CHO-M1 cells, IP1 TR-FRET (IP-One), carbachol + lithium; Potency, µM (titrated, usually from 59.4 µM), for the others: at the highest dose activity, negative = IMPase inhibition, actives largely listed as inhibitors; 210,000 compounds, 0.35% hits;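 note: IP1 builds up when IMPase is blocked and the TR-FRET signal falls; plate controls were basal vehicle for no effect and high inhibitor control for full effect; nearly all actives have a fitted effect of over 50% in size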
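Concentration–response in CHO-M1 cells, lithium-potentiated; 30 min at 37C. IP1 detected by competitive TR-FRET after 10 min lysis at RT. Hill-fitted AC50.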
Luc counter: counter-screen: inhibitors of Kinase-Glo firefly luciferase; Q27757; Kinase-Glo luciferase, ATP luminescence, 8 min; Potency, µM (highest dose often 38.3 µM), inactives show at the highest dose activity change, negative = inhibition, actives largely listed as inhibitors; 200,000 compounds, 0.28% hits; AID 1379; note: nearly all actives have a fitted effect of over 60% in size
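Recombinant Kinase-Glo luciferase, 10 uM ATP (linear range), luciferin; imidazole pH 7.2 / KCl / MgCl2 / Tween / BSA buffer; 8 min RT; luminescence.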
ERK EGF inh: blocks ERK signaling stimulated by EGF; 130,000 compounds, 0.41% hits; AID 1454; Potency, µM (series often up to 11.5 µM), for the others: at the highest dose activity change, negative = inhibition, usual class: inhibitors; HEK293-V1b, EGF-stimulated phospho-ERK AlphaScreen;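 note: plate controls were stimulated vehicle wells for no effect and unstimulated vehicle basal for full effect; nearly all actives have a fitted effect of over 55% in size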
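HEK293 cells stably expressing V1b receptor, serum-reduced (1% FBS) overnight, pretreated 30 min with compound, then stimulated 5 min with 25 nM EGF; phospho-ERK detected by AlphaScreen SureFire. AC50 from Hill fits, normalized to DMSO and EGF.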
NPSR antagonist: blocks cAMP signaling of the human neuropeptide S receptor; Q6W5P4; AID 1461; CHO-NPSR cells, cAMP TR-FRET, antagonist mode; Potency, µM (series often up to 38.3 µM), inactives show at the highest dose activity change, negative = inhibition, usual class: inhibitors; 220,000 compounds, 1% hits; note: nearly all actives have a fitted effect of over 50% in size
Target sequence (Q6W5P4 whole entry, looked up): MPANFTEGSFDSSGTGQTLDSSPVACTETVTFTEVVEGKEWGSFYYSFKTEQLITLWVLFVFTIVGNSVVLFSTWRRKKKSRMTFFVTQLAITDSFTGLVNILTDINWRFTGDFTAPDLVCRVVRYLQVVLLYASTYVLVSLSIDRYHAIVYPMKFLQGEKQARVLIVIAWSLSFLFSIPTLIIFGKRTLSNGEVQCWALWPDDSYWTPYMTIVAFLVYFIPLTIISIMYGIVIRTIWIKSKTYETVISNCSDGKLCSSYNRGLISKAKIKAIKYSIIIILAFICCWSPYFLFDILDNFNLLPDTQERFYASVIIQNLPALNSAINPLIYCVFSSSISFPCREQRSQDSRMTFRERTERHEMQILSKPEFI
The depositor's hits bear a star; ? = inconclusive; nt = no result shown; [ ] = remark or other dose. Calls come from the whole dose curve; as a rule, active = well fitted curve in the direction sought with a large enough effect; inconclusive = small, poorly fitted or top-dose-only effect, or another doubt; inactive = no such curve, though single readings can be large; an effect the other way counts as inactive or inconclusive. Unless noted, % is set by controls: 0 for no effect and ±100 for the full control effect; potency is the fitted concentration of half-maximal effect.

SMILES | IMPase Li inh | Luc counter | ERK EGF inh | NPSR antagonist
O=C(CSc1ncnc2c1oc1ccccc12)c1cccs1 | 13µM* | -2% | nt | 21%[46.1 µM]
CC[n+]1c(/C=C/c2ccc(N(C)C)cc2)ccc2ccccc21 | 72% | 8.9µM* | 3% | 5µM*
COc1ccc(/C=C/C(=O)NC(=S)Nc2ccc(S(=O)(=O)Nc3ccc(OC)nn3)cc2)cc1 | 12% | -1% | -8% | -58%
Cc1cc(N/N=C/c2ccc(N(C)C)cc2)nc(NCc2ccccc2)n1 | nt | nt | -20%[57.5 µM] | 10µM*
COCCCN1C(=O)C(=O)/C(=C(/O)c2ccc(OC(C)C)cc2)C1c1cccnc1 (centres undefined) | 11µM* | 0% | nt | ?
Cc1[nH]c(N=Nc2ccccc2)nc1N=Nc1ccccc1 | nt | nt | 22µM* | 30%
O=C(/C=C/c1ccccc1Cl)c1ccccc(=O)c1O | 4% | -2% | -21% | 10µM*
COc1cc(OC)c(C(=O)CCCCN2CCC3(CC2)NC(=O)NC3=O)cc1NS(=O)(=O)c1ccc(C(F)(F)F)cc1 | 28% | 2% | 8% | nt
CC(N)(C(=O)O)c1ccc(S(=O)(=O)O)cc1 (centres undefined) | -5% | nt | nt | nt
CN1c2cc3c(cc2N=C(c2ccc(C(=O)O)cc2)c2ccccc21)C(C)(C)CCC3(C)C | 11% | -2% | ? | nt
C#C[C@@]1(O)CC[C@@H]2[C@@H]3CCC4=CC(=O)CC[C@@H]4[C@H]3CC[C@]21C | 1% | 4%[17.1 µM] | 4%[25.7 µM] | nt
CC(C)c1nc(SCC(=O)Nc2nc3c(s2)CCCC3)c2ccccc2n1 | 18%[38.3 µM] | 4% | nt | -20%[46.1 µM]
NC(C(=O)O)c1cc(O)cc(O)c1 (centres undefined) | -12% | nt | nt | nt
CN(C)Cc1ccccc1-c1cncnc1NCc1cccnc1 | 12% | 0% | 14% | nt
O=C1C=C(Nc2ccccc2)C(=O)c2ccccc21 | nt | -28% | 25µM* | 57%
CC(C1OC(C)(C)C(O)C1O)C1CC[C@@]2(C)C3=CCC4C(C)(C)C(=O)CC[C@]4(C)C3CC[C@@]12C (some centres undefined) | 8% | -5% | 20% | nt
O=C(Nc1ccc(OCC(F)(F)C(F)F)c(C(F)(F)F)c1)c1ccccc1O | 22% | 1% | nt | 7.9µM*
Cc1cccc(N=C2NC(=O)/C(=C/c3cccs3)S2)c1 | 10% | -3% | 25µM* | -8%
CC(Oc1ccc(Br)cc1)C(=O)NCc1cccnc1 (centres undefined) | nt | -1% | nt | nt
N/C(=N\OC(=O)c1ccco1)c1ccccn1 | 0% | 13µM* | 5% | 7%
CCc1c(C)nc2ccc(Br)cc2c1Cl | 11µM* | -2% | nt | 13%[46.1 µM]
O=C1c2cccc3c([N+](=O)[O-])ccc(c23)C(=O)N1c1ccc(Cl)cn1 | 31%[38.3 µM] | -5% | nt | 5µM*
COc1ccc2[nH]cc(CCNc3ncncc3-c3ccc(N(C)C)cc3)c2c1 | 16% | -2% | ? | nt
CC(=O)NC(=S)Nc1ccc(-c2nc3ccc(C)cc3s2)cc1 | 14µM* | -5% | nt | 10µM*
N#Cc1c(NC(=O)c2ccccc2Cl)n(Cc2ccccc2)c2nc3ccccc3nc12 | 9% | 2% | 7% | -9%
SMILES | IMPase Li inh | Luc counter | ERK EGF inh | NPSR antagonist
CN1CCN(CC(=O)Nc2cccc3ccccc23)CC1 | 1% | -6%[7.66 µM] | nt | nt
COc1ccc(CC(=O)OCc2cc3cccc(C)c3[nH]c2=O)cc1 | ? | 6% | nt | -9%[46.1 µM]
COc1ccc2[nH]c(=O)c(C(c3nnnn3C(C)(C)C)N(Cc3ccco3)CC3CCCO3)cc2c1 (centres undefined) | 16µM* | -4% | nt | ?
COc1cccc(/C=N/Nc2ccc(S(=O)(=O)O)cc2)c1O | 16%[38.3 µM] | ? | nt | -4%[46.1 µM]
N#Cc1ccc(CN2CCCC3(CCN(C(=O)c4ccncc4)CC3)C2)cc1 | 14% | -3% | -1% | nt
Cc1cc(-c2nnc3sc(-c4ccc(Cl)cc4Cl)nn23)n[nH]1 | 10µM* | 1% | nt | ?
CCOC(=O)/C(=C\c1ccc(OC(F)F)cc1)C1=Nn2c(nnc2-c2ccc(Cl)cc2)SC1 | 16% | 3% | 4% | 10µM*
COC(=O)C1=C(C(=O)OC)SC(=C2C(=S)C(C)(C)N(C(=O)C(C)C)c3ccccc32)S1 | 54%[38.3 µM] | 14% | nt | 10µM*
CCNc1nc(NC(C)C)nc(N(C#N)CCOc2ccc(Cl)cc2Cl)n1 | 35%[38.3 µM] | -2% | nt | 10µM*
CN(NC(=O)c1ccco1)c1nc2ccccc2nc1C(F)(F)F | 0% | 1% | -4% | -13%
Cc1ccc2nc(/C(C#N)=C\c3ccc([N+](=O)[O-])o3)[nH]c2c1 | 14%[38.3 µM] | -4% | nt | 10µM*
C[C@@H](C(=O)O)/C(=C/c1ccc2c(c1)OCO2)C(=O)O | 10% | -7%[7.66 µM] | nt | nt
CC1(C)CC(=O)c2cc3c(N)c(C(=O)NCc4ccccc4)sc3nc2C1 | -5%[38.3 µM] | -1% | nt | -14%[46.1 µM]
CCOC(=O)Cn1c(=S)[nH]c2c(oc3ccc(Cl)cc32)c1=O | 8.9µM* | 17% | nt | ?
Cc1cc(N)c2ccccc2n1 | -5% | -3% | 2% | 11%
O=C1C(=C(c2ccccc2)c2ccccc2)Nc2ccccc21 | 45%[38.3 µM] | 11% | nt | 13µM*
Cc1cc(C)c2c(=O)n(CC(=O)NCCCN3CCN(c4ccccc4F)CC3)sc2n1 | 50%[38.3 µM] | 11µM* | nt | 28%[46.1 µM]
O=C1C(Cl)=C(NC2CCc3ccccc32)C(=O)c2ncccc21 (centres undefined) | 20% | -5% | ? | nt
CC(=O)Nc1ccc(Nc2nc(C)c([N+](=O)[O-])c(Nc3ccccc3)n2)cc1 | 17% | -1% | 32µM* | 12%
CCOC(=O)c1c(CSc2ccccc2)n(C)c2ccc(O)c(CN3CCOCC3)c12 | 10% | -1% | ? | 7.9µM*
O=C(N/N=C/c1ccc2c(c1)OCO2)c1cccs1 | -4% | 13µM* | -2% | 11%
COC(=O)c1cn(NC(=O)C2CCCO2)c(=O)c2ccccc12 (centres undefined) | 1% | 6% | -19% | 4%
CC[C@@H](c1ccc2cc(O)ccc2c1)C(C)(C)C(=O)O | 7% | -5%[7.66 µM] | nt | nt
O=C(N/N=C/c1ccc2c(c1)OCO2)c1ccccn1 | -13%[38.3 µM] | 10µM* | nt | -14%[46.1 µM]
CCCCC1=CC2=C(OC(C)=O)C(=O)C(C)(OC(=O)c3ccco3)C(=O)C2=CO1 (centres undefined) | 18% | -5% | 2% | nt
COc1ccc(NC(=O)c2cc([N+](=O)[O-])ccc2O)cc1 | 18% | 7.9µM* | -9% | ?
Cc1ccc(Cn2ncc(Cl)c(Cl)c2=O)cc1 | 0% | 1% | 16% | -47%
CC(N)(C(=O)O)c1cccc(CC(=O)O)c1 (centres undefined) | 2% | nt | nt | nt
